Counter-ions that a name gives are not always drawn.
System: HL-1
Test: relative cell viability (CellTiter-Glo) vs DMSO control (% of DMSO control); higher = more viable cells
How it was run: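 One day after HL-1 mouse atrial cardiomyocytes were plated (1000 cells per well, 384-well plates) with compounds at 40, 200, 1000 or 5000 nM in 0.01% DMSO, they were transferred to a hypoxic workstation at 1% O2. After 48 h there, the cells were reoxygenated for 24 h in a normal incubator, and comparison cells stayed in normoxia throughout the same time. Cell viability was quantified with CellTiter-Glo luminescence and normalised to vehicle-treated control cells.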

[1] = oxygen condition: hypoxia 48 h (1% O2) + reoxygenation 24 h, 40 nM
[2] = oxygen condition: hypoxia 48 h (1% O2) + reoxygenation 24 h, 200 nM
[3] = oxygen condition: hypoxia 48 h (1% O2) + reoxygenation 24 h, 1000 nM
[4] = oxygen condition: hypoxia 48 h (1% O2) + reoxygenation 24 h, 5000 nM
[5] = oxygen condition: normoxia 72 h, 40 nM
[6] = oxygen condition: normoxia 72 h, 200 nM
[7] = oxygen condition: normoxia 72 h, 1000 nM
[8] = oxygen condition: normoxia 72 h, 5000 nM

Compound | relative cell viability [1] | relative cell viability [2] | relative cell viability [3] | relative cell viability [4] | relative cell viability [5] | relative cell viability [6] | relative cell viability [7] | relative cell viability [8]
C[C@H](CCC(=O)O)[C@H]1CC[C@H]2[C@@H]3[C@@H](O)C[C@@H]4C[C@H](O)CC[C@]4(C)[C@H]3CC[C@]12C [Ursodiol] | 103 | 106 | 118 | 106 | 99.7 | 105 | 119 | 108
CC1=NN(c2ccccc2)C(=O)C1 [Edaravone] | 101 | 97.7 | 95.2 | 108 | 95.7 | 95.9 | 98.9 | 103
Cc1cnc(C(=O)NCCc2ccc(S(=O)(=O)NC(=O)NC3CCCCC3)cc2)cn1 [Glipizide] | 109 | 108 | 108 | 109 | 106 | 97.1 | 106 | 110
Cc1ccc(S(=O)(=O)NC(=O)NN2CCCCCC2)cc1 [Tolazamide] | 101 | 103 | 98.3 | 110 | 102 | 99.1 | 106 | 117
Cc1nc(Nc2ncc(C(=O)Nc3c(C)cccc3Cl)s2)cc(N2CCN(CCO)CC2)n1 [Dasatinib] | 71.8 | 87.1 | 80.2 | 90.2 | 85.9 | 88.5 | 82.1 | 89.2
O=C(c1ccc(OCCN2CCCCC2)cc1)c1c(-c2ccc(O)cc2)sc2cc(O)ccc12 [Evista] | 111 | 107 | 106 | 54 | 112 | 107 | 109 | 68.7
CCCCc1oc2ccc(NS(C)(=O)=O)cc2c1C(=O)c1ccc(OCCCN(CCCC)CCCC)cc1 [Dronedarone HCl] | 99.9 | 99.6 | 102 | 105 | 99.8 | 110 | 102 | 95
Fc1ccc(C(c2ccc(F)cc2)N2CCN(C/C=C/c3ccccc3)CC2)cc1 [Flunarizine 2HCl] | 93.6 | 100 | 98.7 | 117 | 107 | 99.7 | 109 | 114
Cc1cccc(C)c1NC(=O)C1CCCCN1C (stereo not drawn) [Mepivacaine HCl] | 102 | 99.8 | 121 | 105 | 102 | 110 | 111 | 111
OCCOCCN1CCN(C(c2ccccc2)c2ccc(Cl)cc2)CC1 (stereo not drawn) [Hydroxyzine 2HCl] | 104 | 107 | 109 | 114 | 102 | 107 | 105 | 109
O=C(NC[C@H]1CN(c2ccc(N3CCOCC3=O)cc2)C(=O)O1)c1ccc(Cl)s1 [Rivaroxaban] | 91.5 | 106 | 99.8 | 112 | 99 | 90.8 | 103 | 92.1
CCc1ccc(CCOc2ccc(CC3SC(=O)NC3=O)cc2)nc1 (stereo not drawn) [Pioglitazone hydrochloride] | 106 | 97.2 | 103 | 106 | 94.5 | 97.9 | 101 | 103
C#C[C@]1(O)CC[C@H]2[C@@H]3CCC4=CC(=O)CC[C@@H]4[C@H]3CC[C@@]21CC [Levonorgestrel] | 110 | 115 | 104 | 112 | 107 | 104 | 111 | 111
C[C@@H]1C[C@H]2[C@@H]3C[C@H](F)C4=CC(=O)C=C[C@]4(C)[C@@]3(F)[C@@H](O)C[C@]2(C)[C@@]1(O)C(=O)CO [Flumethasone] | 105 | 97.4 | 103 | 106 | 96.3 | 95.8 | 94.4 | 108
CN1C[C@@H]2C[C@H]1CN2c1cc2c(cc1F)c(=O)c(C(=O)O)cn2C1CC1 [Danofloxacin Mesylate] | 106 | 104 | 111 | 108 | 111 | 101 | 103 | 107
NCCCC(O)(P(=O)(O)O)P(=O)(O)O [Alendronate] | 104 | 102 | 106 | 109 | 99.2 | 105 | 107 | 109
Cc1cn(-c2cc(NC(=O)c3ccc(C)c(Nc4nccc(-c5cccnc5)n4)c3)cc(C(F)(F)F)c2)cn1 [Nilotinib] | 101 | 81.4 | 107 | 111 | 105 | 104 | 104 | 108
C[C@@]12C[C@@]3(O)O[C@@H](O1)[C@]1(COC(=O)c4ccccc4)[C@H]3C[C@@]12O[C@@H]1O[C@H](CO)[C@@H](O)[C@H](O)[C@H]1O [Paeoniflorin] | 106 | 102 | 108 | 118 | 107 | 111 | 109 | 118
CNC[C@H](O)c1ccc(O)c(O)c1 [Epinephrine bitartrate] | 99.2 | 98.8 | 97.2 | 6.86 | 101 | 102 | 98.4 | 3.42
CCCCOc1ccc(OCCCN2CCOCC2)cc1 [Pramoxine HCl] | 106 | 110 | 110 | 118 | 110 | 107 | 97.5 | 119
CN1C2CCCC1CC(NC(=O)c1nn(C)c3ccccc13)C2 (stereo not drawn) [Granisetron HCl] | 103 | 102 | 106 | 101 | 101 | 102 | 105 | 102

Compound | relative cell viability [1] | relative cell viability [2] | relative cell viability [3] | relative cell viability [4] | relative cell viability [5] | relative cell viability [6] | relative cell viability [7] | relative cell viability [8]
CC[C@@H]1C(=O)OC[C@@H]1Cc1cncn1C [Pilocarpine HCl] | 104 | 111 | 105 | 110 | 115 | 104 | 106 | 119
COc1cccc2c1C(=O)c1c(O)c3c(c(O)c1C2=O)C[C@@](O)(C(=O)CO)C[C@@H]3O[C@H]1C[C@H](N)[C@H](O)[C@H](C)O1 [Doxorubicin] | 63.3 | 44 | 57.3 | 16.7 | 63 | 55.4 | 52.4 | 13.7
N#CC[C@H](C1CCCC1)n1cc(-c2ncnc3[nH]ccc23)cn1 [Ruxolitinib] | 95.7 | 98.9 | 104 | 111 | 99.8 | 96.6 | 102 | 104
CN(C)CCCN1c2ccccc2CCc2ccccc21 [Imipramine HCl] | 98.5 | 98.9 | 96.2 | 110 | 100 | 101 | 101 | 111
CC(=O)Nc1ccccc1 [Acetanilide] | 96.5 | 98.9 | 100 | 111 | 101 | 94.9 | 98 | 105
CCN1CCN(c2cc(-c3ccc(F)cc3)c3c(n2)CCCCCC3)CC1 [Blonanserin] | 101 | 99.5 | 91.2 | 49.4 | 103 | 93.3 | 93.5 | 51.2
COc1cc([C@@H]2c3cc4c(cc3[C@@H](O[C@@H]3O[C@@H]5CO[C@@H](c6cccs6)O[C@H]5[C@H](O)[C@H]3O)[C@H]3COC(=O)[C@H]23)OCO4)cc(OC)c1O [Teniposide] | 96.6 | 102 | 98.2 | 115 | 105 | 104 | 102 | 118
O=C(c1ccccc1)c1ccc2n1CCC2C(=O)O (stereo not drawn) [Ketorolac] | 104 | 105 | 104 | 109 | 102 | 98.3 | 103 | 111
CS(=O)(=O)CCNCc1ccc(-c2ccc3ncnc(Nc4ccc(OCc5cccc(F)c5)c(Cl)c4)c3c2)o1 [Lapatinib Ditosylate] | 107 | 116 | 116 | 84.4 | 107 | 115 | 122 | 61.7
CS(=O)(=O)CCNCc1ccc(-c2ccc3ncnc(Nc4ccc(OCc5cccc(F)c5)c(Cl)c4)c3c2)o1 [Lapatinib] | 101 | 97.4 | 99.7 | 104 | 93.2 | 96.8 | 94 | 102
CC(=O)OCC(=O)[C@@]1(O)CC[C@H]2[C@@H]3CCC4=CC(=O)CC[C@]4(C)[C@H]3C(=O)C[C@@]21C [Cortisone acetate] | 99.7 | 98.2 | 98.1 | 108 | 94.7 | 94.2 | 93.2 | 103
CC1=NN(c2ccc(C)c(C)c2)C(=O)/C1=N\Nc1cccc(-c2cccc(C(=O)O)c2)c1O [Eltrombopag] | 105 | 86 | 109 | 107 | 106 | 112 | 111 | 108
O=S(=O)(O)CCS [Mesna] | 105 | 102 | 116 | 120 | 112 | 109 | 112 | 123
Cc1nc2c([nH]1)-c1ccccc1N(C(=O)c1ccc(NC(=O)c3ccccc3-c3ccccc3)cc1)CC2 [Conivaptan HCl] | 100 | 98.8 | 46.4 | 47.7 | 98 | 84.2 | 89.2 | 36.5
N[C@@H](Cc1cc(I)c(Oc2ccc(O)c(I)c2)c(I)c1)C(=O)O [Liothyronine Sodium] | 105 | 108 | 111 | 109 | 103 | 102 | 108 | 107
CC(=O)Oc1ccc(C(c2ccc(OC(C)=O)cc2)c2ccccn2)cc1 [Bisacodyl] | 103 | 100 | 109 | 111 | 101 | 115 | 101 | 101
O=P(O)(O)C(O)(Cc1cccnc1)P(=O)(O)O [Risedronate sodium] | 103 | 112 | 107 | 122 | 111 | 107 | 121 | 116
COc1cc(C(=O)NC2CCCNC2)cc(OC)c1OC (stereo not drawn) [Troxipide] | 103 | 109 | 106 | 110 | 109 | 110 | 116 | 113
CCCC(CCC)C(=O)O[C@H]1C[C@H]2CC[C@@H](C1)[N+]2(C)C [Anisotropine Methylbromide] | 104 | 101 | 93.2 | 97.8 | 96.3 | 93.7 | 84.7 | 109
C[C@@H](Oc1cc(-c2cnn(C3CCNCC3)c2)cnc1N)c1c(Cl)ccc(F)c1Cl [Crizotinib] | 94.3 | 92.1 | 99.2 | 70.3 | 98.8 | 98.6 | 87.4 | 52
